# Bioassay records as filed in PubChem BioAssay.
# Sampled rows, rich in hits. Any-hit rate of the full collection: about 21%.
# Shiga inhibitor = Shiga toxin inhibition; Vero cells, Shiga toxin protein synthesis inhibition reporter; inhibition, % at 38.7 µM; 290,000 compounds, 9.2% hits; AID 2315; in the data active = inhibition mostly above about 28%, no sharp cut-off; inactive = mostly below about 43%; note: 0% is about no effect
# HCV inh = blocks hepatitis C virus; Huh7.5.1 HCVcc-Cre infection, luciferase reporter, 44 h; Potency, µM (highest dose often 41.8 µM), inactives show at the highest dose activity change, negative = inhibition, usual class: inhibitors; 340,000 compounds, 3.4% hits; note: potency is the fitted concentration of half-maximal effect; % is set by controls: 0 for no effect and ±100 for the full control effect
#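 Cells (1,000/well) were plated 4 h before compound, then infected with HCVcc-Cre virus (~0.5 moi). After 44 h further culture, infection was read as luciferase luminescence following a 15 min substrate incubation at room temperature.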
# HCMV antiviral = blocks human cytomegalovirus replication. HFF cells, HCMV-luciferase reporter, 72 h; active compounds read low. activity change, negative = inhibition, % at 57.5 µM. 410,000 compounds, 4.5% hits. AID 1259415; in the data active = activity change below about -60%; inconclusive = no clear call, values can overlap the other calls; inactive = above about -39%; note: % is set by controls: 0 for no effect and ±100 for the full control effect
#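 Steps: HFFs plated, 16 h 37C; compounds added; HCMV-luciferase added to MOI 1 PFU/cell; 72 h 37C; OneGlo reagent, 5 min room temperature; luminescence read, normalized to controls.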
# Pf growth 96h = P. falciparum growth inhibition at 96 hours; P. falciparum luciferase reporter growth, 96 h; Potency, µM (doses to about 28.7 µM), for the others: top-dose activity change, negative = inhibition, actives largely listed as inhibitors; 320,000 compounds, 6.9% hits; AID 504834; note: potency is the fitted concentration of half-maximal effect; % is set by controls: 0 for no effect and ±100 for the full control effect
#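 Cell-based qHTS: luciferase-tagged P. falciparum in erythrocytes (2% hematocrit, 0.05% parasitemia final) incubated with compounds for 96 hours, 37 C, 5% CO2; luciferase detection reagent then added and luminescence measured.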
# CHX counter = counter-screen hit for Shiga toxin inhibitors, cycloheximide | cell reporter, cycloheximide protein synthesis inhibition counterscreen | max response, % | 300,000 compounds, 12% hits | AID 2314; in the data active = max response mostly above about 13%, no sharp cut-off; inactive = mostly below about 14%; note: read at 38.3 µM for the half of the compounds with a filed dose; 0% is about no effect
# Pf growth 48h = P. falciparum growth inhibition at 48 hours (one generation); P. falciparum luciferase growth in erythrocytes, 48 h; Potency, µM (top dose mostly 28.7 µM), for inactives: at the top dose activity change, negative = inhibition, hits mostly inhibitors; 310,000 compounds, 5.9% hits; AID 504832; note: potency is the fitted concentration of half-maximal effect; % is set by controls: 0 for no effect and ±100 for the full control effect
#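 Luciferase-expressing parasites in RBCs, 2% Hct / 0.1% parasitemia final; RPMI 1640 + 0.5% Albumax; 37 C, 5% CO2, one generation; luminescence read-out, lower signal = inhibition.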
# Starred values were filed as active, the others as inactive; i = inactive; ? = inconclusive; nt = no result shown; [ ] = dose if it differs, or a comment. Unless noted, calls come from the whole dose curve; as a rule, active = well fitted inhibition curve with a large enough effect; inconclusive = small, poorly fitted or top-dose-only effect, or another doubt; inactive = no such curve, though single readings can be large or run the other way.
SMILES,Shiga inhibitor,HCV inh,HCMV antiviral,Pf growth 96h,CHX counter,Pf growth 48h
CC(C)(C)NC(=O)C(c1ccccn1)N(C(=O)C1CSC(=O)C1)c1ccccc1F (stereo not drawn),5.6,4.3%,2.7,-11.5%,-3.8,23.4%
O=C(O)c1ccc(CSc2nnnn2-c2ccc(F)cc2)cc1,-7.4,26.0%,27.7,-10.5%,-0.6,12.6%
CCCCCCCCNc1ncnc2[nH]ncc12,nt,11.2µM*,-75.9*,nt,nt,nt
Nc1cc(S(=O)(=O)N2CCOCC2)ccc1Oc1cccc(Br)c1,nt,5.01µM*,-77.0*,19.8%,nt,4.7%
CCN(CC)S(=O)(=O)c1cccc(C(=O)Nc2ccc3c(c2)OCO3)c1,91.2*,?,11.5,-18.2%,34.8*,14.9%
CCOC(=O)C1=CCN(S(=O)(=O)c2ccccc2Cl)C1c1ccc(Cl)c(Cl)c1 (stereo not drawn),nt,nt,-17.9,nt,nt,nt
COc1cccc(C2NC(=O)c3n[nH]c(-c4cccs4)c32)c1 (stereo not drawn),nt,nt,11.7,nt,nt,nt
COc1ccccc1N1CCN(C(=O)C(CC(C)C)NC(=O)C2CCCCC2)CC1 (stereo not drawn),21.0,-10.0%,-17.0,-4.6%,-4.9,-24.4%
COC(=O)c1sc(-c2ccccc2)cc1NC(=O)c1cccc(F)c1,nt,nt,-2.9,nt,nt,nt
Cc1ccc(S(=O)(=O)N(C)c2ccc(C(=O)N3CCN(Cc4ccc5c(c4)OCO5)CC3)cc2)cc1,8.2,4.47µM*,-95.0*,?,-2.4,nt
Cc1nnc(-c2ccco2)c2cn(-c3cccc(Br)c3)nc12,18.0,?,-29.1,0.0%,44.3*,?
CCn1cc(C(=O)Nc2ccc(Cl)cc2Cl)cn1,nt,-0.5%,-12.8,nt,nt,nt
CCN(C(=O)c1cn(C)c(=O)c2ccccc12)c1cccc(C)c1,nt,nt,-1.4,nt,nt,nt
O=C(c1cccs1)N1CCN(c2nc3ccccc3s2)CC1,-6.5,-12.3%,-36.1,53.5%,1.4,4.6%
CCn1c(Sc2nc(C)nc3scc(-c4cccs4)c23)n[nH]c1=O,-5.2,?,?,7.38µM*,-3.9,?
COc1ccc(CN2C(=O)c3cccnc3C2=O)cc1S(=O)(=O)NC1CCCCC1C (stereo not drawn),16.8,13.9%,0.0,-58.3%,-5.0,15.8%
CCOC(=O)C1(Cc2ccccc2)CCCN(C2CCCC2)C1 (stereo not drawn),-5.6,6.3%,0.6,9.6%,-2.3,12.7%
O=S1(=O)CCN(Cc2csc(-c3cccs3)n2)CC1,68.5*,-4.2%,17.7,141.2%,31.5*,203.4%
COCc1cc(C)nc2sc(C(=O)Nc3ccc(C(C)=O)cc3)c(N)c12,nt,nt,21.0,nt,nt,nt
COc1ccc(CCn2c(N)c(C#N)c3nc4ccccc4nc32)cc1OC,-30.3,-5.8%,-17.7,56.2%,6.6,5.86µM*
CCOC(=O)Cn1c(=NC(=O)c2cccs2)sc2cc(C(=O)OC)ccc21,72.2*,20.5%,36.5,59.0%,44.4*,98.8%
COc1cc2c(cc1OC)C(c1cccc(Br)c1)NC(=O)C2 (stereo not drawn),-1.7,3.2%,68.5,-22.6%,-2.2,57.8%
CCCCCc1c(O)nc(SCC(=O)NCC2CCCO2)[nH]c1=O (stereo not drawn),-5.5,-11.3%,-20.5,0.465µM*,-2.8,3.8%
O=C(Nc1ccccc1C(=O)Nc1nnc(C(F)(F)F)s1)c1ccccc1,-1.4,-86.9%,-99.2*,2.62µM*,-2.1,1.17µM*
Cc1ccccc1OCC(=O)N1N=C(C(F)(F)F)CC1(O)C(C)(C)C (stereo not drawn),-5.7,-4.5%,1.7,?,-2.3,10.4µM*
SMILES,Shiga inhibitor,HCV inh,HCMV antiviral,Pf growth 96h,CHX counter,Pf growth 48h
COCc1nn2cc(-c3ccc(C)cc3)nc2s1,nt,nt,-6.4,nt,nt,nt
CCC(=O)N1CCc2cc(Br)cc(S(=O)(=O)NCCN3CCCCC3CC)c21 (stereo not drawn),-7.1,2.51µM*,22.4,?,0.7,?
CN(C(=O)c1ccc(NC(=O)Cc2ccc(NC(=O)C3CCCN(C(=O)C4CCCC4)C3)cc2)cc1)C1CC1 (stereo not drawn),nt,?,0.2,11.7µM*,nt,?
CC(=O)N(c1nnc(-c2ccc(C)cc2)s1)C1CCCC1,26.1*,-6.9%,50.3,?,28.3*,40.7%
Cc1ccc(NC(=O)C(=O)c2c(-c3ccccc3)cc3ccccn23)cc1S(=O)(=O)N1CCOCC1,14.2,?,-75.9*,nt,-3.7,9.28µM*
COc1ccc(Cl)cc1Nc1nc(-c2sc(NC(=O)c3ccccc3)nc2C)cs1,30.3,nt,nt,2.94µM*,6.9,1.85µM*
CCN(CC)S(=O)(=O)c1ccc(C(=O)NCC(c2cccs2)N2CCOCC2)cc1 (stereo not drawn),-9.0,5.8%,-27.0,?,0.6,-14.2%
O=C(NCc1ccccc1)NCc1cccs1,41.5*,11.2%,13.2,?,22.4*,73.2%
CC1(C)Cc2nc(Cl)c(C#N)cc2CO1,14.3,6.4%,-99.7*,14.2%,-5.6,10.8%
CCN(CC)CCNC(=O)C(=O)NCC(c1cccnc1)N1CCN(c2ccccc2)CC1 (stereo not drawn),nt,nt,6.7,nt,nt,nt
O=C(c1ccc2c(c1)OCO2)c1cn(Cc2ccc(F)cc2)c2ccccc2c1=O,nt,nt,-9.6,nt,nt,nt
O=C(O)c1cnn(-c2nc(-c3ccc(F)cc3)cs2)c1C(F)(F)F,73.4*,11.0%,-9.2,-32.4%[1.15 µM],14.6,3.1%
CCC(=O)N1CCc2cc(Br)cc(S(=O)(=O)N3CCC(C(=O)NC(C)C)CC3)c21,-7.2,1.3%,1.5,6.1%,-4.0,6.57µM*
O=C(Nc1ccc(F)c(Cl)c1)C1CCCN(C2=NS(=O)(=O)c3ccccc32)C1 (stereo not drawn),nt,-2.7%,-22.0,?,nt,?
Cc1ccc(-n2nnnc2SCC(=O)Nc2ccc3c(c2)COC3=O)cc1C,-3.5,?,-14.3,nt,16.5*,-2.8%
COC(=O)c1ccccc1NC(=O)C/C(C)=N/NC(=O)Cc1ccc(Cl)cc1,-6.8,nt,?,-10.1%,-4.0,1.4%
N#C/C(=C(/O)c1ccc([N+](=O)[O-])s1)c1nc2ccccc2[nH]1,7.1,?,20.3,?,2.3,7.4%
CCCCN(Cc1cc2cccc(C)c2[nH]c1=O)S(C)(=O)=O,-1.9,-9.9%,23.4,12.6%,0.6,-6.7%
O=C(Cc1ccc(Cl)cc1)N/N=C/c1ccc(O)c(O)c1,nt,nt,-34.2,nt,nt,nt
COc1ccc(CNC(=O)c2ccc(Cn3c(=O)c4cccn4c4cccnc43)cc2)cc1OC,nt,nt,12.9,nt,nt,nt
Cc1ccc(C(=O)NCCOC23CC4CC(CC(C4)C2)C3)cc1,58.6,-7.9%,-35.9,2.08µM*,12.0,2.94µM*
COCc1cc(C)nc2sc(C(=O)Nc3cccc(OC)c3)c(N)c12,65.9*,?,51.9,?,53.6*,108.0%
Cc1ccc(S(=O)(=O)N(CC(=O)NCc2ccncc2)C2CCCCC2)cc1,-13.8,0.0%,28.5,8.28µM*,-2.3,?
COc1cccc(CN(C)CC(=O)Nc2cc(S(=O)(=O)N3CCCC3)ccc2Cl)c1OC,nt,2.82µM*,-33.4,?,nt,11.7µM*
O=C(Nc1cc2c3c(c1)CC(=O)N3CCC2)c1ccc(F)cc1,nt,4.3%,29.1,17.2%,nt,-9.7%
CCc1ccc(NS(=O)(=O)c2ccc3oc(=O)ccc3c2)cc1,37.1,-22.2%,-65.9*,-13.2%,-4.0,9.4%
